This is a sample that favours compounds with a hit; in the whole collection about 7.5% have one here.
SMN2 splice enh = enhancers of SMN2 splice variant expression. Potency, µM (doses to about 46.1 µM), most hits filed as activators. 210,000 compounds, 2.8% hits. HEK293 SMN2-luciferase splicing reporter, luminescence, 30-36 h; further: nearly all actives have a fitted effect of over 55% in size
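qHTS luciferase splicing reporter: luminescence rises when SMN2 exon 7 is included in transfected HEK293 cells. Compound exposure lasted 30-36 h at 37C, with 4.5 mM final sodium butyrate as control, followed by a ONE-Glo read.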
ELG1 genotox = induces genotoxicity in HEK293T cells with luciferase-tagged ELG1 | 330,000 compounds, 1.3% hits | AID 504466 | HEK293T ELG1-luciferase reporter, luminescence, 16 h | Potency, µM (titrated, usually from 46 µM), hits mostly activators; further: nearly all actives have a fitted effect of over 60% in size
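Genotoxicity was scored as increased ELG1-luciferase reporter signal, measured by ONE-Glo luminescence (30 min, room temperature). Compound or vehicle exposure of the HEK293T reporter cells lasted 16 hr at 37°C.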
NPC1 prom act = activators of NPC1 promoter | Huh7 NPC1 promoter luciferase reporter, 24 h | Potency, µM (top dose mostly 9.22 µM), usual class: activators | 320,000 compounds, 2.4% hits | AID 485313; further: nearly all actives have a fitted effect of over 60% in size
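NPC1 promoter–luciferase Huh7 cells; 24 h compound; luminescence.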
FLuc modulator = firefly luciferase modulation, counter-screen for miR-21 project. P08659. purified FLuc, Km substrates, luminescence inhibition. Potency, µM (series often up to 57.5 µM), hits mostly inhibitors. 360,000 compounds, 6.9% hits; further: nearly all actives have a fitted effect of over 55% in size
Target sequence (P08659 whole entry, looked up): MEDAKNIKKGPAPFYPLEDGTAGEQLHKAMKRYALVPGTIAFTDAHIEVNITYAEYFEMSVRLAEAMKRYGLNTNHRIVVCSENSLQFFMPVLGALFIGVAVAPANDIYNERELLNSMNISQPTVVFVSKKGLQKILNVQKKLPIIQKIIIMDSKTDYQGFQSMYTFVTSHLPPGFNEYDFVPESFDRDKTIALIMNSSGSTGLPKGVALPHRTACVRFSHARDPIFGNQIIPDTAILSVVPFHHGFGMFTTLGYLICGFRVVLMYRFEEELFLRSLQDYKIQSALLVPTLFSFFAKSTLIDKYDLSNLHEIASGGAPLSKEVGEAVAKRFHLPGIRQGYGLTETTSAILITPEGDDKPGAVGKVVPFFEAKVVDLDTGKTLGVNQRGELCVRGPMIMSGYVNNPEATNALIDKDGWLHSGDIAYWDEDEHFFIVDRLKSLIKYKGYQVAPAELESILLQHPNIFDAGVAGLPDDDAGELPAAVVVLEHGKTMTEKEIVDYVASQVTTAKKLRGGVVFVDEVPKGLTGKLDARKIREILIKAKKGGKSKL
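Purified P. pyralis luciferase (10nM final) with 10uM D-luciferin and 10uM ATP (Km levels) in 50mM Tris acetate pH 7.5, 10mM Mg acetate, 0.01% Tween-20, 0.05% BSA; qHTS 6-point titration, ~60 µM downward; luminescence read.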
Rab9 promoter act = activators of Rab9 promoter | Huh7 Rab9 promoter-luciferase reporter, luminescence, 24 h | Potency, µM (top dose mostly 9.22 µM), actives largely listed as activators | 320,000 compounds, 2.8% hits | AID 485297; further: nearly all actives have a fitted effect of over 60% in size
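Stable Rab9-luc Huh7, 1500 cells/well, 2 h settle; cmpd in DMSO, 24 h, 37 °C/5% CO2; luciferase reagent 10 min RT; luminescence.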
Numbers stand for hits; - = inactive; ? = inconclusive; . = no result given; [ ] = remark or other dose. The call rests on the fitted dose curve; in most records, active means well fitted curve in the direction sought with a large enough effect; inconclusive means small, poorly fitted or top-dose-only effect, or another doubt; inactive means no such curve, though single readings can be large; an effect the other way counts as inactive or inconclusive.

SMILES | SMN2 splice enh | ELG1 genotox | NPC1 prom act | FLuc modulator | Rab9 promoter act
Cc1cc(C)c(C2C(C#N)=C(N)Oc3n[nH]c(C)c32)cc1CN1CCOCC1 (centres undefined) | - | - | - | - | -
CCOc1ccc(OCc2cccc(C(=O)Nc3ccc(CN4CCCCC4)cc3)c2)cc1 | 1.78µM | 1.3µM | 0.355µM | 6.01µM | 0.447µM
CCOC(=O)C1CCN(C(=O)c2ccc(NC(=O)c3nsc4ccccc34)cc2)CC1 | . | . | . | 15.1µM | .
CCc1ccc(-c2ccc(C(=O)O)cc2)nc1 | ? | - | ? | 8.5µM | 3.5µM
COc1cc(/C=C/c2cc[n+](C)cc2)ccc1OCC(=O)Nc1ccccc1 | . | - | - | ? | -
COc1ccccc1NC(=O)c1ccccc1NC(=O)c1cc(Cl)ccc1NC(=O)c1ccco1 | - | - | - | - | -
COc1ccc(Nc2nc3ccccc3nc2NS(=O)(=O)c2cccs2)cc1 | - | - | - | ? | -
CCCN(CCC)S(=O)(=O)c1ccc(C(=O)Nc2ccc(OCC(=O)N3CCOCC3)cc2)cc1 | - | - | - | - | -
COc1cc(NC(=O)c2ccc(C)cc2)c(OC)cc1NC(=O)CN1CCOCC1 | - | - | - | 19µM | -
CC(=O)NCc1cn2c(C)csc2n1 | - | - | - | - | -
Cc1ccc(C(=O)Nc2nccs2)cc1 | 10µM | ? | 2.8µM | 8.5µM | 2.2µM
COc1ccc(/C=C2\N=C3CCCCCN3C2=O)cc1OC | - | - | - | ? | -
COc1ccc2nc(SCc3cccc(C)c3)nc(C)c2c1 | 20µM | ? | ? | 10.7µM | 3.98µM
Nc1ccc(C(=O)OCc2nc3ccccc3s2)cc1 | - | ? | - | 17µM | -
COc1cccc(C(=O)Nc2ccc3c(c2)C(=O)N(CCC(=O)O)C3=O)c1 | - | - | - | 16.9µM | -
CC(=O)Nc1ccc(NC(=O)COC(=O)c2c3c(nc4ccccc24)CCN(Cc2ccccc2)C3)cc1 | . | - | - | 8.49µM | -
N#CC1=C(N)Oc2n[nH]c(-c3ccccc3)c2C1c1cccnc1 (centres undefined) | 3.55µM | - | - | - | -
Clc1ccccc1N1CCN(Cc2ccco2)CC1 | . | - | - | ? | -
COc1ccc(CN2CCCCCC2)c(C)c1C | - | - | - | - | -
N#CC(Nc1ccccc1)c1ccccc1OCc1ccccc1 (centres undefined) | - | - | - | - | -
Cc1ccc(CSCC(=O)Nc2ccc3c(c2)OCO3)cc1 | - | - | - | - | -
CCCN(CCC)CCNC(=O)CN1C(=O)COc2ccc(S(=O)(=O)N3CCC(C)CC3)cc21 | - | . | . | - | .
Fc1ccccc1Nc1nc2ccccc2n2nnnc12 | ? | 13µM | - | ? | ?
O=C(NC(=O)c1ccccc1)Nc1ccccc1 | . | ? | 0.447µM | ? | 0.631µM
CCc1ccc2nc(N3CCC(C(=O)NCCC(C)C)CC3)sc2c1 | - | . | . | 1.9µM | .
SMILES | SMN2 splice enh | ELG1 genotox | NPC1 prom act | FLuc modulator | Rab9 promoter act
O=C(Nc1c(Cl)cccc1Cl)c1cc(-c2cccc(O)c2)on1 | ? | . | . | 24µM | .
NC(=O)COC(=O)c1ccc2noc(-c3ccccc3)c2c1 | . | - | 4µM | - | -
Cc1ccc(-n2ncc3c(NCCCN(C)C)ncnc32)cc1Cl | . | . | . | 13µM | .
Cc1cccc(-n2cc(CN3CCN(Cc4nccn4C)CC3)c(-c3cccc(F)c3)n2)c1 | . | - | - | 26.9µM | -
COc1ccc(-c2nc(C)c(CCNC(=O)c3ccco3)s2)cc1 | . | . | . | 27µM | .
O=C1Nc2cc(C(=O)NCCCN3CCCC3)ccc2S/C1=C/c1ccccc1F | . | -[9.26 µM] | - | ? | -
O=c1c2ccccc2nc(-c2ccco2)n1-c1nc2ccccc2s1 | - | - | - | 15µM | -
Cc1ccccc1NC(=O)CN1C(=O)NC(C)(CCc2ccccc2)C1=O (centres undefined) | - | - | - | - | -
O=S1(=O)CCN2C(=N1)Sc1c2ccc2c1CCCC2 | - | ? | - | 15.1µM | -
CCn1cc(C(=O)Nc2ccc3c(c2)OCCO3)c2cc(OC)c(OC)cc2c1=O | - | - | - | - | -
Cc1nc2ccccc2c2c1C(=O)N(C)C2=O | - | - | - | - | -
CC(=O)Nc1nnc(SCC(=O)NC2CCCC2)s1 | . | - | - | - | -
CCN(c1ccccc1)c1ncnc2c1cnn2-c1ccccc1 | - | 20.6µM | ? | 19µM | ?
Cc1ccc(C)c(NC(=O)c2cc(-c3cc(C)c(C)cc3O)n[nH]2)c1 | . | ? | ? | ? | 3.55µM
Cn1c(-n2c(-c3ccco3)nc3ccccc3c2=O)nc2ccccc21 | - | - | - | 21µM | -
COc1ccc(-n2nc(C(=O)NCC(=O)NCc3ccccc3OC)c3ccccc3c2=O)c(OC)c1 | - | - | - | - | -
Cc1ccc(NC(=O)CSc2nc(NS(=O)(=O)c3ccccc3)cc(=O)[nH]2)cc1 | - | - | - | - | -
CCOC(=O)C1(P(=O)(c2ccccc2)c2ccccc2)CCC1 | ? | - | - | - | -
CC1=C(C(=O)OCCCBr)C(c2ccc3c(c2)OCO3)NC(=O)N1 (centres undefined) | . | - | - | - | -
CC1=NN(c2ccccc2)C(=O)C1N=Nc1ccccc1 (centres undefined) | 14.1µM | ? | ? | 2.39µM | ?
COc1cccc(/C=N/NC(=O)c2cc(-c3cccn3C)n[nH]2)c1 | - | - | - | ? | -
Cc1ccc(C(=O)COC(=O)c2cccc(NC(=O)c3ccc([N+](=O)[O-])cc3[N+](=O)[O-])c2)cc1 | ? | ? | 0.4µM | 0.11µM | 1.4µM
COc1ccccc1C(=O)NNC(=O)c1ccc(Br)cc1 | . | - | - | 13µM | -
O=c1c2cc(-c3ccccc3)sc2ncn1-n1cccc1 | ? | ? | 1.8µM | - | 1.8µM
CN=C1S/C(=C\c2ccc(N3CCCC3)c(F)c2)C(=O)N1C | ? | ? | - | 4.78µM | ?
SMILES | SMN2 splice enh | ELG1 genotox | NPC1 prom act | FLuc modulator | Rab9 promoter act
O=C(CSc1ncc(-c2ccc(F)cc2)[nH]1)N1CCCCC1 | 11µM | ? | - | ? | ?
Cc1nc2ccccn2c1C(=O)NCc1ccc2c(c1)OCO2 | - | - | - | - | -
O=C(CCC1CCCC1)NCCS(=O)(=O)N1CCN(c2ccccc2F)CC1 | . | - | - | - | -
CCOC(=O)c1cnc2scnn2c1=O | - | - | - | - | -
Cc1cc(C)nc(NS(=O)(=O)c2ccc(NC(=O)CSc3nc(-c4ccccc4)c(C#N)c(=O)[nH]3)cc2)n1 | - | - | - | 11µM | -
COc1cccc(CNC(=O)CCn2nc(C)c3c(C)n(-c4ccccc4)nc3c2=O)c1 | . | . | . | - | .
O=c1c2sc3ccccc3c2n(Cc2ccccc2F)c(=O)n1-c1ccccc1Cl | - | . | . | - | .
CC(C)Oc1ccccc1/C=N/Nc1ccccc1[N+](=O)[O-] | - | - | ? | ? | ?
CC(=O)Oc1ccc(C(=O)Nc2ccc3c(c2)OCCO3)cc1 | . | ? | 1µM | 10.7µM | 1.58µM
CCCCNC(=O)CC1C(=O)N(Cc2ccccc2)C(C)c2nc3ccccc3n21 (centres undefined) | - | - | - | - | -
Cc1ccc(C)c(N(CC(=O)NCCc2ccccc2)C(=O)CCC(=O)Nc2ccccn2)c1 | . | - | - | - | -
CCOc1ccc(C(=O)Nc2ccccc2C(=O)OCc2cc(=O)n3nc(C4CC4)sc3n2)cc1 | . | . | . | - | .
CCN(CC)c1ccc(N=Nc2nn(C)c(C)c2[N+](=O)[O-])cc1 | 14µM | 5.8µM | 0.79µM | 1.7µM | 1.4µM
